# Test results published in PubChem BioAssay (EPA / NIEHS).
# “And” between values parts separate entries of the source, which are not always exact repeats. Identical values can stand only once. Records with an inconclusive call do not appear. A structure can be active in one record and inactive in another. The source made the active and inactive calls. The calls were made as follows, unless noted: active = hit-call score of the fitted dose curve at least 0.9, where 1 is the maximum; inactive = score below 0.9.
# What was measured:
# [1] = molecular target: Glucocorticoid receptor (Homo sapiens) (UniProt P04150); assay: ATG_GR_TRANS: Attagene TRANS-FACTORIAL HepG2 Assay for human Glucocorticoid Receptor (GR) (AID 2282978; active = hit-call score of the fitted dose curve at least 0.9, where 1 is the maximum;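 also: activators score as hits since higher reporter transcript over DMSO is fitted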); conditions: HepG2 Attagene TRANS GR reporter, mRNA transcription
# Glucocorticoid receptor (Homo sapiens), sequence (P04150 whole entry, looked up, the tested form may be a part): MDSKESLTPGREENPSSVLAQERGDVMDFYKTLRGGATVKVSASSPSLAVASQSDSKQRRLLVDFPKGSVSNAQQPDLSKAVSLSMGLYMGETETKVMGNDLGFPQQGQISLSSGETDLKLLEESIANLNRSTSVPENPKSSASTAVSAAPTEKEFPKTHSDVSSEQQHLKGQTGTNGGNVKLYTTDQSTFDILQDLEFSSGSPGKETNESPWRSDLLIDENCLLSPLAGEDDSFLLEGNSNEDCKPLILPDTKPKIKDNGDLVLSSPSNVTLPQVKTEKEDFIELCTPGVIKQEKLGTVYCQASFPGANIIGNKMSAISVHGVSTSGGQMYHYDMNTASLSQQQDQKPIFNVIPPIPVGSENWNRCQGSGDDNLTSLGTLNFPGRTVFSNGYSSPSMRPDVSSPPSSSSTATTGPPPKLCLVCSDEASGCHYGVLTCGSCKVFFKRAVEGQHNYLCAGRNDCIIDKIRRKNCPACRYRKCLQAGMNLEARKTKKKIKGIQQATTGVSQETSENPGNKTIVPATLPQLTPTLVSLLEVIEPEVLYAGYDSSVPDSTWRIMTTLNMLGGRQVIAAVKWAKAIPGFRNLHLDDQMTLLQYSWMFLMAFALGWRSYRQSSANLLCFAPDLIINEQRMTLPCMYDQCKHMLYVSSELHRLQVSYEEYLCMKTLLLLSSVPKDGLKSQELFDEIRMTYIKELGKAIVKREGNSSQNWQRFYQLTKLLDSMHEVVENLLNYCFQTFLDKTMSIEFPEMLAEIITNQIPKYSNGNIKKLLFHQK
# Outline: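 HepG2 cells transiently transfected with GAL4-UAS reporter units and exogenous GR-Gal4 chimera, dosed 24 h. Reporter mRNA by RT-PCR, FAM labeling, HpaI digest and capillary electrophoresis; gain-of-signal fit versus DMSO.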
# [2] = molecular target: Bile acid receptor (Homo sapiens) (UniProt Q96RI1); assay: ATG_FXR_TRANS: Attagene TRANS-FACTORIAL HepG2 Assay for Farnesoid X Receptor (FXR) (AID 2282979; active = hit-call score of the fitted dose curve at least 0.9, where 1 is the maximum;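 also: hits raise reporter mRNA above DMSO so AC50 marks FXR activation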); conditions: HepG2 Attagene TRANS FXR-GAL4 reporter transcription
# Bile acid receptor (Homo sapiens), sequence (Q96RI1 whole entry, looked up, the tested form may be a part): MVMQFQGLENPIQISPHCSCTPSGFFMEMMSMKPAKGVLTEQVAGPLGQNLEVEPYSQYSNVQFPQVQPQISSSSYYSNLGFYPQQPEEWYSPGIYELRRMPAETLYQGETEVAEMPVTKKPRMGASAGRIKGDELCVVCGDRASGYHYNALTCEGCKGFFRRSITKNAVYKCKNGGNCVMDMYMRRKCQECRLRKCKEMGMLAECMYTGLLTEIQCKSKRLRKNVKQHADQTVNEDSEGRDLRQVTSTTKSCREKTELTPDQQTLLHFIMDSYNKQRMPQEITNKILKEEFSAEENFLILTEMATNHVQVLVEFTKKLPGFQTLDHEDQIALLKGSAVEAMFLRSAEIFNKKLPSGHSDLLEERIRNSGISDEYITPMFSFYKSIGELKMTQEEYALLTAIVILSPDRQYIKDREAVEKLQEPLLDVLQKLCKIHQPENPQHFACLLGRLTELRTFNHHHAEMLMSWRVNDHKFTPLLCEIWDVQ
# Outline: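 Transient transfection of HepG2 with multiplexed GAL4-UAS reporter units; exogenous FXR-GAL4 chimera. Dose 24 h → TriZol RNA → oligo(dT) RT → PCR, 6-FAM primer extension, HpaI cut → CE. Gain vs DMSO.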
# [3] = ATG_M_06_TRANS: Attagene TRANS-FACTORIAL HepG2 Assay for M06 Transcription Factor (Internal Marker) (AID 2282983; active = hit-call score of the fitted dose curve at least 0.9, where 1 is the maximum); conditions: HepG2 Attagene TRANS M06 internal marker reporter
# Outline: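 Background control endpoint: reporter mRNA from transiently transfected HepG2 after 24 h dosing, detected by RT-PCR with capillary electrophoresis fluorescence. Analysed for gain versus DMSO.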
# [4] = ATG_M_32_TRANS: Attagene TRANS-FACTORIAL HepG2 Assay for M32 Transcription Factor (Internal Marker) (AID 2282984; active = hit-call score of the fitted dose curve at least 0.9, where 1 is the maximum;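 also: transcript level of a background control reporter unit measured by RT-PCR and capillary electrophoresis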); conditions: HepG2 Attagene TRANS M32 internal marker reporter
# Outline: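 Read-out: fluorescent reporter cDNA fragments resolved by capillary electrophoresis after RT-PCR of total RNA. Transfected HepG2 cells were exposed to chemical for 24 h. Activity scored in the positive direction relative to DMSO.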
# [5] = molecular target: Transcriptional activator Myb (Homo sapiens) (UniProt P10242); assay: ATG_Myb_CIS: Attagene CIS-FACTORIAL HepG2 Assay for human Myeloblastosis (Myb) Proto-Oncogene Transcription Factor (AID 2282986); conditions: HepG2 Attagene CIS-FACTORIAL Myb reporter transcription; actives raise or lower the signal
# Transcriptional activator Myb (Homo sapiens), sequence (P10242 whole entry, looked up): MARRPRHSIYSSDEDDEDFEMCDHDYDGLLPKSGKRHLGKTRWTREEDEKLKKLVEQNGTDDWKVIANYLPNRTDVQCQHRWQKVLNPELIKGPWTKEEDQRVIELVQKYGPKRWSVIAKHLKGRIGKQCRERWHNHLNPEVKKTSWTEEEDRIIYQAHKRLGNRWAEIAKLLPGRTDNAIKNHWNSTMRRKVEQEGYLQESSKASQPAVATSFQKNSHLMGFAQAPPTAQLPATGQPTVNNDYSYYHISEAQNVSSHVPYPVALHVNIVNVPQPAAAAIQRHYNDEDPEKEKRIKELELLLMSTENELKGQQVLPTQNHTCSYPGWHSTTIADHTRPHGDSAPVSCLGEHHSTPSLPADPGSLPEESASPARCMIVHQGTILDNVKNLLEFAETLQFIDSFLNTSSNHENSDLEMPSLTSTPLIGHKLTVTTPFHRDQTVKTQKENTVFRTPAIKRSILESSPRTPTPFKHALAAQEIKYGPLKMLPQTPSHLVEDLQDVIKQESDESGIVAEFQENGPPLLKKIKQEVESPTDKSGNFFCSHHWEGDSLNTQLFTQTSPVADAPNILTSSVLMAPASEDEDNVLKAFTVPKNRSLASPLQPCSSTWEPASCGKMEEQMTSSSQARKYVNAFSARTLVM
# Outline: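 Transiently transfected HepG2 cells carrying a multiplexed cis-promoter reporter set report endogenous Myb activity after 24 h compound exposure. Reporter mRNA is read by RT-PCR with capillary electrophoresis of fluorescent products, fitted bidirectionally against DMSO.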
# [6] = molecular target: Nuclear respiratory factor 1 (Homo sapiens) (UniProt Q16656); assay: ATG_NRF1_CIS: Attagene CIS-FACTORIAL HepG2 Assay for human Nuclear Respiratory Factor 1 (NRF1) Orphan Gene (AID 2282987); conditions: HepG2 NRF1 cis-element reporter, Attagene multiplex; actives raise or lower the signal
# Nuclear respiratory factor 1 (Homo sapiens), sequence (Q16656 whole entry, looked up): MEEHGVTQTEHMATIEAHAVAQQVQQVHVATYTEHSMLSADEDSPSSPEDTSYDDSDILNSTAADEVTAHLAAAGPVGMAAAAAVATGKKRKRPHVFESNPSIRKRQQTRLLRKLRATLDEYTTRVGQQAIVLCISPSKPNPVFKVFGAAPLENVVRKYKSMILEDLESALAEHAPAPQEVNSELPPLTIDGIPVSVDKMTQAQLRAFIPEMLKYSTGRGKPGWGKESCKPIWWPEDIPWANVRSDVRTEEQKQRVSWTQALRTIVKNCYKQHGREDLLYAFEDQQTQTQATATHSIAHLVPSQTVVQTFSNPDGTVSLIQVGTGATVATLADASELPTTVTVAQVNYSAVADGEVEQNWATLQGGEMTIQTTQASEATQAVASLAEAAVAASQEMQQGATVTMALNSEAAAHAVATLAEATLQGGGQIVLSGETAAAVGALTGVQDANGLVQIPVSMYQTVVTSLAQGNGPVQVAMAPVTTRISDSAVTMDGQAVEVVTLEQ
# Outline: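 HepG2 cells transiently transfected with multiple cis-regulated reporter units, exposed 24 h. Reporter mRNAs measured by RT-PCR, fluorescent labelling, HpaI digestion and capillary electrophoresis; bidirectional fitting against DMSO.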
# [7] = ATG_NFI_CIS: Attagene CIS-FACTORIAL HepG2 Assay for human Nuclear Factor I (NFI) (AID 2282989); conditions: HepG2 cis-regulatory reporter, NFI response element transcription; actives raise or lower the signal
# Outline: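 Endogenous TF activity in HepG2 cells transiently transfected with cis-element-driven multiplexed reporter units, read 24 h after dosing. Reporter mRNA quantified by RT-PCR, 6-FAM labelling, HpaI digestion and capillary electrophoresis; bidirectional fit versus DMSO.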
# [8] = molecular target: Myc proto-oncogene protein (Homo sapiens) (UniProt P01106); assay: ATG_Myc_CIS: Attagene CIS-FACTORIAL HepG2 Assay for human Myelocytomatosis (Myc) Proto-Oncogene Transcription Factor (AID 2282990); conditions: HepG2, Attagene cis-reporter transcription factor activity; actives raise or lower the signal
# Myc proto-oncogene protein (Homo sapiens), sequence (P01106 whole entry, looked up): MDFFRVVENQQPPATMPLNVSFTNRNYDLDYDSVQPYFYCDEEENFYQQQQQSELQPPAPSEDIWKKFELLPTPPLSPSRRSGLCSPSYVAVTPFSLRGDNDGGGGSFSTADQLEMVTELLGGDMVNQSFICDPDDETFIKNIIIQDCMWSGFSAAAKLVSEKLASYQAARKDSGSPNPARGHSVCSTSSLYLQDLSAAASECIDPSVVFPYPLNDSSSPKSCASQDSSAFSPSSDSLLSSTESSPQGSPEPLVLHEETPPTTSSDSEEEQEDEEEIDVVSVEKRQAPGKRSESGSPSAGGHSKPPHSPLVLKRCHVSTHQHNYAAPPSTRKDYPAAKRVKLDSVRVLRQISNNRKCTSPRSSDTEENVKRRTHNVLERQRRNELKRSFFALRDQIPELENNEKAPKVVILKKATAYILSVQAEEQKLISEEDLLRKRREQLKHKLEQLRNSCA
# Outline: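 Transiently transfected HepG2 cells bearing cis-promoter reporter units for endogenous transcription factors; 24 h exposure. Reporter mRNA measured by RT-PCR, 6-FAM primer extension, HpaI cut and capillary electrophoresis; bidirectional fit relative to DMSO.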
# [9] = ATG_NRF2_ARE_CIS: Attagene CIS-FACTORIAL HepG2 Assay for human Nuclear Factor Erythroid 2 Related Factor 2 (NFR2) response to Antioxidant Response Elements (ARE) (AID 2282992); conditions: HepG2 Attagene ARE/NRF2 reporter, transcription factor activity; actives raise or lower the signal
# Outline: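 Endogenous transcription factor activity read out as reporter transcript levels (RT-PCR plus capillary electrophoresis, fluorescence) in transiently transfected HepG2 cells. Measured at 24 h after dosing; gain or loss of signal fitted versus DMSO.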
# [10] = ATG_Oct_MLP_CIS: Attagene CIS-FACTORIAL HepG2 Assay for human Octamer-Binding Transcription Factor (Oct) (AID 2282993); conditions: HepG2 Attagene cis-factorial Oct reporter, mRNA; actives raise or lower the signal
# Outline: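 HepG2 cells transiently transfected with cis-element-driven reporter transcription units (endogenous TF activity); 24 h compound exposure. Reporter mRNA quantified by RT-PCR, 6-FAM labelling, HpaI digestion and capillary electrophoresis; bidirectional fit versus DMSO baseline.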
# [11] = molecular target: Cellular tumor antigen p53 (Homo sapiens) (UniProt P04637); assay: ATG_p53_CIS: Attagene CIS-FACTORIAL HepG2 Assay for human p53 Transcription Factor (AID 2282994); conditions: HepG2 p53 cis-element reporter, Attagene mRNA; actives raise or lower the signal
# Cellular tumor antigen p53 (Homo sapiens), sequence (P04637 whole entry, looked up): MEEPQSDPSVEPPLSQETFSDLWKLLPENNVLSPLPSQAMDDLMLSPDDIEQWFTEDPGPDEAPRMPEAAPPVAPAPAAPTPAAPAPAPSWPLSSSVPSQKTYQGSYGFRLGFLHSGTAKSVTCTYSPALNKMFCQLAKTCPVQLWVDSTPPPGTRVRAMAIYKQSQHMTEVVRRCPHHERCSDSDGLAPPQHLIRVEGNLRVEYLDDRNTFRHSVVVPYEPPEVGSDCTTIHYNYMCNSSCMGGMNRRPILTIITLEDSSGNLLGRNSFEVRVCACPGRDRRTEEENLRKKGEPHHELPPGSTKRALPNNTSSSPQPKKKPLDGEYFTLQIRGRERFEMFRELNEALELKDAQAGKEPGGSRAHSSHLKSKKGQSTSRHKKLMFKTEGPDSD
# Outline: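 Endogenous p53 activity read in transiently transfected HepG2 from a cis-element-driven reporter transcript after 24 h exposure. RNA reverse-transcribed, PCR-amplified, fluorescently labelled and sized by capillary electrophoresis; gain or loss fitted against DMSO baseline.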
# [12] = BSK_3C_TissueFactor: BioMAP Diversity Plus: 3C Assay for Tissue Factor Biomarker Activity (AID 2282997); conditions: BioMAP 3C HUVEC, tissue factor biomarker readout; actives raise or lower the signal
# Outline: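 After a 24 h chemical exposure of primary human umbilical vein endothelial cells, Tissue Factor levels were quantified by ELISA.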
# [13] = BSK_3C_uPAR: BioMAP Diversity Plus: 3C Assay for Urokinase-type plasminogen activator receptor (uPAR) Biomarker Activity (AID 2282998); conditions: BioMAP 3C HUVEC, uPAR biomarker ELISA; actives raise or lower the signal
# Outline: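 Primary human umbilical vein endothelial cells, 3C system; surface uPAR measured by ELISA 24 h after dosing. Cytotoxicity via SRB total protein in parallel cultures; bidirectional fit against DMSO.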
# [14] = BSK_3C_VCAM1: BioMAP Diversity Plus: 3C Assay for Vascular cell adhesion molecule 1 (VCAM1) Biomarker Activity (AID 2282999); conditions: BioMAP 3C HUVEC, VCAM1 ELISA, cytokine-stimulated; actives raise or lower the signal
# Outline: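 HUVEC primary cells, 24 h compound exposure; VCAM-1 by ELISA; gain/loss of signal fitted bidirectionally vs DMSO baseline.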
# [15] = BSK_4H_Eotaxin3: BioMAP Diversity Plus: 4H Assay for Eotaxin 3 Biomarker Activity (AID 2283000); conditions: primary human endothelial cells (HUVEC); actives raise or lower the signal;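 as to outcome: CCL26 protein level quantified by ELISA in parallel with SRB cytotoxicity check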
# Outline: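 Chemicals were added to human umbilical vein endothelium cultures, and Eotaxin-3 was quantified by ELISA at 24 h. Values were derived by bidirectional fitting with DMSO serving as negative control and activity baseline.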
# [16] = molecular target: human Peroxisome Proliferator-activated Receptor alpha (PPARa), PPARA (gene 5465) (UniProt Q07869); assay: ATG_PPARa_TRANS: Attagene TRANS-FACTORIAL HepG2 Assay for human Peroxisome Proliferator-activated Receptor alpha (PPARa) (AID 2283001; active = hit-call score of the fitted dose curve at least 0.9, where 1 is the maximum;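 as to AC50: potency for gain of reporter signal over DMSO so agonist or activator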)
# Outline: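 Transient HepG2 transfection, GAL4-UAS reporters, NR-Gal4 chimeras; 24 h compound exposure. Readout: reporter transcripts by RT-PCR, 6-FAM primer extension, HpaI digest, capillary electrophoresis. Positive direction vs DMSO baseline.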
# [17] = molecular target: Oxysterols receptor LXR-alpha (Homo sapiens) (UniProt Q13133); assay: ATG_LXRa_TRANS: Attagene TRANS-FACTORIAL HepG2 Assay for human Liver X Receptor alpha (LXRa) (AID 2282980; active = hit-call score of the fitted dose curve at least 0.9, where 1 is the maximum); conditions: HepG2 Attagene TRANS reporter, LXRa transactivation
# Oxysterols receptor LXR-alpha (Homo sapiens), sequence (Q13133 whole entry, looked up, the tested form may be a part): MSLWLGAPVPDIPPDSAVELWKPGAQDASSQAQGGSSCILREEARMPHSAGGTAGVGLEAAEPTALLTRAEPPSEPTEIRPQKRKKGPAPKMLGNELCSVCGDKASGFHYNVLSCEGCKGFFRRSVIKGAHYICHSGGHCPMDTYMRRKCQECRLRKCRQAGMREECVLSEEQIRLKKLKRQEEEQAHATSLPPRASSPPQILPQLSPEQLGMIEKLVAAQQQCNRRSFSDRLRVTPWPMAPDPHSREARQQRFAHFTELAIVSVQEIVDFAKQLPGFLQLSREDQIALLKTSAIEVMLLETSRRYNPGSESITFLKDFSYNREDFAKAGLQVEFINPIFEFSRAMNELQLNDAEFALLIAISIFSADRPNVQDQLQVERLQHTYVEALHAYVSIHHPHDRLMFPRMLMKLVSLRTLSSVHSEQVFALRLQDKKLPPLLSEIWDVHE
# Outline: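 Transfect HepG2 with GAL4-UAS multiplex reporter constructs (TRANS format, chimeric receptor-GAL4); treat 24 h; extract RNA, reverse-transcribe, PCR-amplify, FAM-label, HpaI-digest; resolve fragments by capillary electrophoresis. Upward response vs DMSO.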
# [18] = molecular target: Oxysterols receptor LXR-beta (Homo sapiens) (UniProt P55055); assay: ATG_LXRb_TRANS: Attagene TRANS-FACTORIAL HepG2 Assay for human Liver X Receptor beta (LXRb) (AID 2282981; active = hit-call score of the fitted dose curve at least 0.9, where 1 is the maximum); conditions: HepG2 Attagene TRANS GAL4-LXRb reporter, mRNA
# Oxysterols receptor LXR-beta (Homo sapiens), sequence (P55055 whole entry, looked up, the tested form may be a part): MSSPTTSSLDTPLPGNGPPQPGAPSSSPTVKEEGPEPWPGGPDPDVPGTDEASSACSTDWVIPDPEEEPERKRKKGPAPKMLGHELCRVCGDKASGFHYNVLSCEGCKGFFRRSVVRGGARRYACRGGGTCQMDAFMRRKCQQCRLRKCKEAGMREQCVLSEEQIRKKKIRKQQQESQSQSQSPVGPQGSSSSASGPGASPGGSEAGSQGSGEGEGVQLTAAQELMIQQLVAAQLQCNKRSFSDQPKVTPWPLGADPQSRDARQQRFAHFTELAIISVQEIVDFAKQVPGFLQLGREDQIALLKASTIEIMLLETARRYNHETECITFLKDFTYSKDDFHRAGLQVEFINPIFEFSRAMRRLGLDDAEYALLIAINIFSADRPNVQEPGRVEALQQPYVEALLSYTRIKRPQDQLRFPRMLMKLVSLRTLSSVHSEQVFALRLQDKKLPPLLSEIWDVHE
# Outline: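 Readout: fluorescent reporter mRNA fragments resolved by capillary electrophoresis after RT-PCR. System: transiently transfected human HepG2, exogenous LXRb-Gal4 chimera driving GAL4-UAS reporter, 24 h dosing. Activity fitted upward against DMSO baseline.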
# [19] = ATG_NF_kB_CIS: Attagene CIS-FACTORIAL HepG2 Assay for human Nuclear Factor Kappa B (NF-kB) (AID 2282991); conditions: HepG2 Attagene cis-factorial NF-kB reporter mRNA; actives raise or lower the signal
# Outline: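 HepG2 cells transfected with cis-promoter-driven reporter units, so endogenous transcription factor activity is measured. Reporter mRNA quantified 24 h after dosing by RT-PCR and capillary electrophoresis, with bidirectional fitting against DMSO.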
# [20] = molecular target: Nuclear receptor subfamily 4 group A member 2 (Homo sapiens) (UniProt P43354); assay: ATG_NURR1_TRANS: Attagene TRANS-FACTORIAL HepG2 Assay for human Nuclear Receptor Related Protein 1 (NURR1) (AID 2282985; active = hit-call score of the fitted dose curve at least 0.9, where 1 is the maximum); conditions: HepG2 Attagene TRANS reporter, mRNA readout
# Nuclear receptor subfamily 4 group A member 2 (Homo sapiens), sequence (P43354 whole entry, looked up, the tested form may be a part): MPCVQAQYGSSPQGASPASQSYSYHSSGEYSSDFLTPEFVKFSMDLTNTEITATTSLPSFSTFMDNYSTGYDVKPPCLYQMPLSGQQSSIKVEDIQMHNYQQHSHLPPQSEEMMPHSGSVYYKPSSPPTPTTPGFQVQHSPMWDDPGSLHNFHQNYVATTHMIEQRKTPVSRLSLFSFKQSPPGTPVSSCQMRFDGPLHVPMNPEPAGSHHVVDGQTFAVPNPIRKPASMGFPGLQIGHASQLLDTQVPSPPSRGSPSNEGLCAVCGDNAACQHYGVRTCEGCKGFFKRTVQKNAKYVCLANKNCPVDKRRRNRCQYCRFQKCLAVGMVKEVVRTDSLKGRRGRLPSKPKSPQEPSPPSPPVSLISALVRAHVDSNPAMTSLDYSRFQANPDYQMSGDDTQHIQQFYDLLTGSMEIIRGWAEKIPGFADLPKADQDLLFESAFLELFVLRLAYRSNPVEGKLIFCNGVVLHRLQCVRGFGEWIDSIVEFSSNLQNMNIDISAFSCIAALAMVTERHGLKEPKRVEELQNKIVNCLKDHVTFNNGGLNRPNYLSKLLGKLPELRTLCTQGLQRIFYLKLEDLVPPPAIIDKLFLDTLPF
# Outline: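 Read-out: reporter mRNA induction by RT-PCR plus capillary electrophoresis with fluorescence detection, after 24 h dosing of transfected HepG2 cells. Exogenous NR-Gal4 chimera activity drives GAL4-UAS reporter; activity fitted upward versus DMSO.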
smiles,measurement,setting,value
CC(C)(C)c1csc(-c2cc3cc(OCc4ccccc4CC(=O)O)ccc3o2)n1,outcome,[1],inactive
same,outcome,[2],inactive
same,outcome,[3],inactive
same,outcome,[4],inactive
same,outcome,[5],inactive
same,outcome,[6],inactive
same,outcome,[7],inactive
same,outcome,[8],inactive
same,AC50,[9],8.91 µM (active)
same,AC50,[10],33.4 µM (active)
same,outcome,[11],inactive
same,AC50,[12],35.7 µM (active)
same,AC50,[13],20.5 µM (active)
same,AC50,[14],29.8 µM (active)
same,AC50,[15],22.4 µM (active)
same,outcome,[16],inactive
Cc1c2ccccc2c(C)c2c1ccc1ccccc12,outcome,[1],inactive
same,outcome,[2],inactive
same,outcome,[17],inactive
same,outcome,[18],inactive
same,outcome,[3],inactive
same,outcome,[4],inactive
same,outcome,[5],inactive
same,outcome,[6],inactive
same,outcome,[7],inactive
same,AC50,[8],64.1 µM (active)
same,outcome,[19],inactive
same,AC50,[9],12.4 µM (active)
same,outcome,[10],inactive
same,outcome,[11],inactive
same,outcome,[12],inactive
same,AC50,[13],15.2 µM (active)
same,AC50,[14],20 µM (active)
same,AC50,[15],28.6 µM (active)
same,AC50,[16],148 µM (active)
O=C(O)c1ccccc1-n1cc(C(=O)O)c(=O)c2cc(Nc3c(F)cc(F)cc3Cl)c(Cl)cc21,outcome,[1],inactive
same,outcome,[2],inactive
same,outcome,[17],inactive
same,outcome,[3],inactive
same,outcome,[4],inactive
same,outcome,[5],inactive
same,outcome,[6],inactive
same,outcome,[7],inactive
same,outcome,[8],inactive
same,outcome,[19],inactive
same,outcome,[9],inactive
same,outcome,[10],inactive
same,outcome,[11],inactive
same,outcome,[12],inactive
same,outcome,[13],inactive
same,outcome,[14],inactive
same,outcome,[15],inactive
CC(=O)N1CCN(c2ccc(OC[C@H]3CO[C@](Cn4ccnc4)(c4ccc(Cl)cc4Cl)O3)cc2)CC1,outcome,[1],inactive
same,outcome,[2],inactive
same,outcome,[4],inactive
same,AC50,[20],43.7 µM (active)
same,outcome,[5],inactive
same,outcome,[6],inactive
same,outcome,[7],inactive
same,outcome,[8],inactive
same,outcome,[19],inactive
same,AC50,[9],24 µM (active)
same,AC50,[10],9.69 µM (active)
same,outcome,[11],inactive
same,AC50,[12],31.1 µM (active)
same,AC50,[13],29.8 µM (active)
same,outcome,[14],inactive
same,AC50,[15],33.7 µM (active)
C[C@]12CC[C@@H]3c4ccc(O)cc4CC[C@H]3[C@@H]1CC[C@H]2O,outcome,[1],inactive
same,outcome,[17],inactive
same,outcome,[18],inactive
same,outcome,[3],inactive
same,outcome,[4],inactive
same,outcome,[20],inactive
same,outcome,[5],inactive
same,outcome,[6],inactive
same,outcome,[7],inactive
same,outcome,[8],inactive
same,outcome,[9],inactive
same,AC50,[10],27.2 µM (active)
same,outcome,[10],inactive
same,AC50,[11],27.7 µM (active) and 10.4 µM (active) and 9.47 µM (active)
same,outcome,[11],inactive
same,AC50,[12],18.1 µM (active)
same,AC50,[13],16.7 µM (active)
same,outcome,[14],inactive
same,AC50,[15],25 µM (active)
